The whole screen tested about 38,000 compounds, of which about 1,200 (3.2%) showed an effect of 50% or more. The median lay at about -58%. This is one part of a sample in which strong results are shown more often than they occur.
What follows are compounds tested on Plasmodium falciparum (assay: Calibr Malaria Delayed Death Assay SOP). Settings: concentration 4.99e-06 (unit not given; other assays of the set use mol/L).
Format: functional, organism-based
Design: scale not given: in the data most compounds retested in dose-response had high values

Structure (SMILES)	Percent Effect
CCN1C(=O)CCCC12CCCN(C(=O)c1ccncc1F)C2.O=C(O)C(F)(F)F (stereo not given)	-52.32%
CCOCC1CCN(C(=O)Nc2ccc3c(c2)CCCN3C)C1 (stereo not given)	57.13%
Cc1nc(N(C)C)nc(NCCc2ccccn2)c1C	-11.2%
O=C(NCC1(O)CCC1)c1c(O)cc(Cl)cc1Cl	-101.6%
O=c1cc(Cn2ccnc2)nc2n1CCCN(Cc1ccncc1)C2	-42.89%
CCc1nc(CN2CCCC(N(C)Cc3cnc(C)cn3)C2)no1 (stereo not given)	-35.57%
COCCN1Cc2ccccc2C2(CCN(C(=O)c3ccno3)CC2)C1	-21.64%
Cc1ncsc1C(=O)NCCNc1ncccc1C#N	-35.74%
O=C(C1CCCO1)N1CCC2(CC1)COCCN2CC1CC1 (stereo not given)	-162.7%
CC(=O)NC1CCN(c2c(C#N)cnc3c(C)cc(F)cc23)CC1	7.696%
O=C(NCc1cccnc1N1CCc2ccccc2C1)c1cc(=O)[nH][nH]1	-96.6%
COC(=O)NCC(=O)NCC(C)(C)c1cccc(C(F)(F)F)c1	46.67%
CC(NS(C)(=O)=O)c1nc(-c2ccc(Br)cc2)no1 (stereo not given)	-124.5%
CC(C)Oc1ccc(CNC(=O)c2cc(C(N)=O)cs2)cc1F	-80.32%
O=C(O)C(F)(F)F.O=C(c1cccs1)N1CCOCC2(C1)CN(c1cccnc1)C(=O)CO2 (stereo not given)	-98.48%
COCC(=O)N(Cc1cccc(C)c1)Cc1ccccc1OC	-1.416%
CCN1CCCCC1C(=O)N1CCC(OCCOC)CC1 (stereo not given)	-112.4%
Cc1ccc2c(c1)C1(CCNCC1)CC2NC(C)C.Cl.Cl (stereo not given)	-38.07%
Cc1cc(NS(=O)(=O)c2cccs2)ccc1-n1cccc1C(=O)O	-24.74%
COc1cccc(CNc2cc(C)nc(-c3ccncc3)n2)c1O	-16.17%
CCCc1ccc(OCCNCc2ccco2)c(OC)c1.Cl	50.1%
CC(=O)N1CCN(c2cc(N3CCOCC3)cnn2)CC1	-46.73%

Structure (SMILES)	Percent Effect
Cc1ccccc1C(Nc1ncnc2c1CCNC2)c1ccccc1 (stereo not given)	22.99%
CSC1(CNC(=O)NC(C)c2ccc(F)cc2)CCOCC1 (stereo not given)	-168.4%
O=C(NCc1cc2n(n1)CCCNC2)c1cn2cc(Cl)ccc2n1	-49.2%
CC1(C)CN(CCC(=O)NCc2cccc(Cl)c2)CC[C@]1(C)O	51.99%
CC(C)[C@@H]1CN(C(=O)NCc2ccco2)C[C@H]1N(C)C	-12.41%
CCN1CCC(CNCc2c[nH]nc2C(C)(C)C)C1.Cl (stereo not given)	-150.6%
COc1ccc2c(ccn2CCC(=O)/N=c2\[nH]nc(C3CCCO3)s2)c1 (stereo not given)	-157%
COc1ccc(CC(C)(O)CNC(=O)c2cccs2)cc1 (stereo not given)	88.99%
CC(=O)N1CCO[C@@H]2CN(Cc3ccccc3Cl)C[C@@H]2C1.O=C(O)C(F)(F)F	-110.8%
Cc1cc(CNC(=O)NCc2ccccc2N2CCOCC2)no1	-32.16%
O=C(O)C(F)(F)F.O=C(O)C(F)(F)F.c1cc(CN2CC[C@H]3CO[C@H](CN4CCOCC4)[C@H]3C2)cs1	-2.124%
CC(C)C(C)NC(=O)CNc1cc2c(cc1Cl)NC(=O)CO2 (stereo not given)	-65.88%
Cc1ccc(CN2CC[C@H]3CO[C@H](CN(C)Cc4ccco4)[C@H]3C2)s1.O=C(O)C(F)(F)F.O=C(O)C(F)(F)F	57.63%
COc1cc(CNc2cc(N3CCCC3CO)ncn2)ccn1 (stereo not given)	-84.2%
O=C(c1scc2c1OCCO2)N1CCOC(CCc2ccccc2)C1 (stereo not given)	88.31%
O=C([C@@H]1CCO[C@@H]2CCN(CC3CC3)C[C@H]21)N1CCCCO1	-73.92%
CCC[C@H]1CN(S(=O)(=O)c2ccccc2)C[C@@H]1N	16.03%
Cc1ccc(NC(=O)Nc2cnc(N3CCN(C)CC3)nc2)cc1	58.27%
COc1ccc(CN2C[C@@H]3COC[C@@H](CC(=O)N4CCCC4)[C@@H]3C2)cc1.O=C(O)C(F)(F)F	-28.59%
O=S(=O)(CC1CCCCO1)Nc1c(F)cccc1-n1cccn1 (stereo not given)	-6.246%
c1ccc2oc(CCCN3CCc4cncnc4C3)nc2c1	-82.49%
Cc1noc([C@@]23CCO[C@@H]2CCN(S(=O)(=O)c2cccnc2)C3)n1	-112.8%

Structure (SMILES)	Percent Effect
Cc1nn(C)c(Oc2ccccc2)c1CNC1CCOc2ccccc21 (stereo not given)	-79.66%
O=S1(=O)CCC(S(=O)(=O)c2cccc(S(=O)(=O)N3CCCCCC3)c2)C1 (stereo not given)	-52.35%
CN1CCOC(CNC(=O)C2(c3cccc(C(F)(F)F)c3)CCCC2)C1 (stereo not given)	55.27%
Cc1ccc(OC2(C(=O)N(C)Cc3ccoc3)CCNCC2)cc1	63.87%
Cc1ccc(Cl)cc1NC(=O)Nc1c[nH]c(=O)[nH]c1=O	-189.6%
CC(=O)CSc1nnc2n1N=CN(c1cccc(Cl)c1)C2	-35.13%
Fc1ccc(OCc2nnc([C@H]3CCN(Cc4ccccn4)C3)o2)cc1	-10.02%
CN(Cc1cnc(N)nc1)CC1CCCN(CCc2ccc(Cl)cc2)C1 (stereo not given)	-42.11%
Cc1nc(C)n(CC2CCCN(Cc3ccc(F)cc3C#N)C2)n1 (stereo not given)	-108%
Cc1ccccc1CCC1CCCN(Cc2nnc(-c3ccco3)o2)C1 (stereo not given)	-11.7%
COCCNc1nc2c(c(NCc3ccncc3)n1)CCNCC2	12.96%
CCC(NCc1ccccc1Cl)c1ccccc1OCC(=O)NC (stereo not given)	73.2%
Cc1ccc(CNC(c2ccc(F)cc2)c2nccn2C)o1 (stereo not given)	-33.59%
Cc1cc(C)c(Cn2cncn2)cc1CN1CCC(CN)C1 (stereo not given)	68.64%
Cc1cnc(N2CC[C@@H]3O[C@@H](COCC(=O)N(C)C)CC[C@@H]32)nc1.O=C(O)C(F)(F)F	-30.4%
CC(c1ccc(-n2cncn2)cc1)N(C)Cc1ccccn1 (stereo not given)	-93.37%
O=S(=O)(C1CC1)N1CCc2ncnc(N3CCOCC3)c2CC1	-72.08%
COc1ncccc1CN1CCC2(CC1)CN(c1ccccn1)CCO2.O=C(O)C(F)(F)F.O=C(O)C(F)(F)F.O=C(O)C(F)(F)F	55.38%
Cc1cnn(CC2CCCN2Cc2nnc(C)o2)c1 (stereo not given)	-118.7%
O=C(O)CN1CCC(c2ccccc2)CC1	-86.8%
CCc1ccc(S(=O)(=O)N2CCCC(c3ncc[nH]3)C2)s1 (stereo not given)	13.27%

Reference: ChEMBL document CHEMBL3988442, “University of Dundee, Small-Polar-MMV Screening Library” (2021)
